# Among all 13,000 compounds or so, about 3,200 (25%) showed an effect of 50% or more. This is one part of the list.
# Tested on: P. falciparum stage V gametocytes
# Set-up: BacTiter-Glo ATP luminescence viability of purified stage V gametocytes in 384-well plates, per cent inhibition versus DMSO
# Conditions: 48 h, 5 µM; inhibitor
row,Compound,% Inhibition [%]
1,O=[N+]([O-])c1cccc(CNCC2CCN(Cc3ccc4ccccc4c3)CC2)c1 [TCMDC-141207],30.18
2,Cc1cc(NC(=O)c2sc3ccccc3c2O)no1 [TCMDC-124522],-1.25
3,COc1cccc(NC(=O)c2nc(N3CCN(c4ccncc4)CC3)ccc2Cl)c1 [TCMDC-135104],27.68
4,CCc1cc2c3c(N)nc(N)nc3ccc2n1C(CC)CC [TCMDC-137309],2.246
5,N#Cc1cccc(C(=O)Nc2cccc(-c3ccc(CN4CCC(O)CC4)cc3)c2)c1 [TCMDC-132652],-17.85
6,Fc1ccc(Nc2ccnc3cc(-c4ccc(CNCCN5CCOCC5)o4)ccc23)c(Cl)c1 [TCMDC-138451],28.52
7,CC(=NN=C(N)N)c1ccc2c(c1)Cc1ccccc1-2 [TCMDC-137666],27.22
8,COc1cc2nc(SCCCC#N)n(C3CCCCCC3)c(=N)c2cc1OC [TCMDC-123768],60.07
9,CCN(CCCN1CCCCC1)c1cc(C)nc(Nc2cc(Br)ccc2C)n1 [TCMDC-132432],22.76
10,Cc1cc(Nc2ccc(O)cc2)nc2cccc(O)c12 [TCMDC-124414],-26.97
11,O=C(NCCCCCN1CCCN(C(=O)Nc2ccc(Cl)c(C(F)(F)F)c2)CC1)C1CC1c1ccc(Cl)c(Cl)c1 (stereo not shown) [TCMDC-136255],-20.94
12,CN(C)c1cccc(NC(=O)N[C@H]2N=C(c3ccccc3)c3ccccc3N(CC(=O)N3CCCC3)C2=O)c1 [TCMDC-131987],37.26
13,CC(=O)c1ccc2c(c1)C(NC(=O)c1cccc(Cl)c1Cl)C(CO)C(C)(C)O2 (stereo not drawn) [TCMDC-138988],-12.37
14,N#Cc1ccc(-c2ccc(C(=O)NCCCCN3CCC(c4ccc5c(c4OCC(N)=O)CCCC5)CC3)cc2)cc1 [TCMDC-138803],73.12
15,CC(C)C[C@H](NC(=O)c1ccc(OCCN2CCOCC2)cc1)C(=O)N[C@H](/C=N/NC(=O)OC(C)(C)C)CCc1ccccc1 [TCMDC-136028],-97.84
16,CC(C)c1cc2c(ccc3nc(N)nc(N)c32)[nH]1 [TCMDC-137847],19.02
17,Cc1cnc(CN(Cc2ccc(-c3ccc(CNCCc4ccc(S(C)(=O)=O)cc4)cn3)cc2)C(=O)c2ccc([N+](=O)[O-])c(C)c2)cn1 [TCMDC-141520],64.44
18,CCc1cc(NC(=O)Nc2ccnc3ccccc23)ccc1OC [TCMDC-139354],1.366
19,O=C(NC1CCC(N2CCC(c3ccccc3C(F)(F)F)CC2)CC1)c1cc2ccccc2[nH]1 (stereo not shown) [TCMDC-132895],-39.86
20,COC(=O)c1ccc2c(-c3nc4ccc(OC)cc4[nH]3)c[nH]c2c1 [TCMDC-135457],32.14
21,COc1ccc2nccc([C@@H](O)CN3CCC(NC(=O)/C=C/c4cc(F)cc(NC(C)=O)c4)CC3)c2c1 [TCMDC-141030],-4.964
22,CC(=O)Nc1ccc(NC(=O)c2cc(-c3cc(Cl)ccc3O)n[nH]2)cc1 [TCMDC-125476],83.42
